Activity increase over dofetilide control, less the hit threshold data for 51 compounds are collected here from PubChem BioAssay AID1835 (Johns Hopkins Ion Channel Center, 2009).

Among all 2,400 compounds or so, about 750 (31%) were called active.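 How the source made its calls: active means median signal gain over dofetilide-blocked control wells reaching their mean plus 3 SD, so readout 1 at least 0; inactive means the rest.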 The list shows a part of the results.

The target of this test is Voltage-gated inwardly rectifying potassium channel KCNH2 (Homo sapiens) (UniProt Q12809). Nature of the test: modulators restoring hERG flux under dofetilide – cell-based, thallium flux, duplicate retest, dofetilide IC70, confirmation (AID 1835). The settings on record: hERG cell line, FluxOR thallium flux, dofetilide-blocked; at 10 µM; active compounds read high.
Voltage-gated inwardly rectifying potassium channel KCNH2 (Homo sapiens), sequence (Q12809 whole entry, looked up): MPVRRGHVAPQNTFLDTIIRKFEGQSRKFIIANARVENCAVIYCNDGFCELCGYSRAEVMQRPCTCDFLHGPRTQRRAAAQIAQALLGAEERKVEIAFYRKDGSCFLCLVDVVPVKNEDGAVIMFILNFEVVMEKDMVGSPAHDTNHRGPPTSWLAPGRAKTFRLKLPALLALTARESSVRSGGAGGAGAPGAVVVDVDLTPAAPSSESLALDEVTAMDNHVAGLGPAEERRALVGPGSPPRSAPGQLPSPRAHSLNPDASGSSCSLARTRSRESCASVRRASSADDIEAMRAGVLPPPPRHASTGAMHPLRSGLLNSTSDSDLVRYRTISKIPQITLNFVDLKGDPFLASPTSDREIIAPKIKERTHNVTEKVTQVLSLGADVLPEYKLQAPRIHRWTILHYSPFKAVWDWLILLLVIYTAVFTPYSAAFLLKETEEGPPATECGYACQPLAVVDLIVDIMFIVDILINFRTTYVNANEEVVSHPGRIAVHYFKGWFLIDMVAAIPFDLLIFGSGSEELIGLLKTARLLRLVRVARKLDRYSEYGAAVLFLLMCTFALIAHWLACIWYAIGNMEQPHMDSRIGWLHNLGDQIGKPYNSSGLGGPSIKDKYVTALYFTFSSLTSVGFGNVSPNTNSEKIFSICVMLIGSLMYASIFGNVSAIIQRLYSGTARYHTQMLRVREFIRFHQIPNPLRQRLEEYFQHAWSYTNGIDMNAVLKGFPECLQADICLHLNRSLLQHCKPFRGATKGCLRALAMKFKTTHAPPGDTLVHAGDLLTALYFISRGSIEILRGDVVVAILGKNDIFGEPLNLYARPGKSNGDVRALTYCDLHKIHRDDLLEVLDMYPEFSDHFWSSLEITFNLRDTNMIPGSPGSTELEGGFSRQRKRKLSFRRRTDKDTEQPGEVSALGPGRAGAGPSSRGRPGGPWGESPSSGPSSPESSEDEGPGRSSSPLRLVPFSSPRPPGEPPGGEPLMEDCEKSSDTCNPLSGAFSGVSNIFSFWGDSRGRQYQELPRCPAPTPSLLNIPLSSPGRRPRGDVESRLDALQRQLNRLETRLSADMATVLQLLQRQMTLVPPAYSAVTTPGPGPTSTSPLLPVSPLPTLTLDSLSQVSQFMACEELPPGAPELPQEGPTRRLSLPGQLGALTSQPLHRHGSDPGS
As for `O=C(CC1NCCNC1=O)Nc1ccc([N+](=O)[O-])cc1` (stereo unspecified), the activity increase over dofetilide control, less the hit threshold was -17% (inactive).

Turning to `COc1ccc(C(=O)CC(=O)C(=O)Nc2ccc(C)c(C)c2)cc1`, the activity increase over dofetilide control, less the hit threshold is -3% (inactive).

Regarding `COc1ccc(-c2cn3nc(SCC(=O)NC4CCCCC4)ccc3n2)cc1`, the activity increase over dofetilide control, less the hit threshold was -2% (inactive).

In the case of `CCCCn1c(-c2csc(C(C)C)c2)n[nH]c1=S`, the activity increase over dofetilide control, less the hit threshold is 8% (active).

For the compound `COc1ccc(CCNS(=O)(=O)c2csc(C(N)=O)c2)cc1OC`, the activity increase over dofetilide control, less the hit threshold is -14% (inactive).

For `CC(=O)c1cccc(NC(=O)NCc2cccs2)c1`, the activity increase over dofetilide control, less the hit threshold is -23% (inactive).

`O=C(c1cccs1)N1CCN(C23CC4CC(CC(C4)C2)C3)CC1`: the activity increase over dofetilide control, less the hit threshold was -21% (inactive).

As for `COCC(=O)NC1CC2CCC(C1)N2C(=S)Nc1ccccc1C(=O)OC` (stereo unspecified), the activity increase over dofetilide control, less the hit threshold is -6% (inactive).

Turning to `COC(=O)c1sccc1NC(=S)NCc1ccc(Cl)cc1`, the activity increase over dofetilide control, less the hit threshold was 19% (active).

With `CCC(C)c1ccccc1NC(=O)c1[nH]c(C)c(C(C)=O)c1C` (stereo unspecified), the activity increase over dofetilide control, less the hit threshold is -12% (inactive).

`CC1CCN(C(=S)NC(=O)c2ccc(C(C)(C)C)cc2)CC1`: the activity increase over dofetilide control, less the hit threshold was 22% (active).

On to `Cc1ccc(/C=N/NC(=O)c2cc3ccccc3cc2O)o1`, for which the activity increase over dofetilide control, less the hit threshold is 37% (active).

As for `COC(=O)CC1C(=O)NCCN1C(=S)NC(=O)c1sc2ccccc2c1Cl` (stereo unspecified), the activity increase over dofetilide control, less the hit threshold was -1% (inactive).

Regarding `CCOC(=O)CC(=O)CSc1nc2c(C)c(C)ccc2cc1C`, the activity increase over dofetilide control, less the hit threshold was -7% (inactive).

Regarding `CCOC(=O)c1sc2nc(C)nc(SCC(=O)N(C)C3CCS(=O)(=O)C3)c2c1C` (stereo unspecified), the activity increase over dofetilide control, less the hit threshold is -6% (inactive).

`Cc1ccc(OCC(=O)NC(=S)Nc2ccc(Br)cn2)cc1C`: the activity increase over dofetilide control, less the hit threshold is -13% (inactive).

On to `O=C1c2cccc3cccc(c23)C(=O)C1(O)O`, for which the activity increase over dofetilide control, less the hit threshold was -24% (inactive).

Consider `O=S(=O)(Nc1ccc(O)c2ccccc12)c1ccc(F)cc1`, for which the activity increase over dofetilide control, less the hit threshold is -58% (inactive).

Turning to `COc1ccccc1CNC(=O)COC(=O)c1ccccn1`, the activity increase over dofetilide control, less the hit threshold is -13% (inactive).

On to `O=C(NC(=S)N1CCc2ccccc21)c1ccccc1Cl`, for which the activity increase over dofetilide control, less the hit threshold was 53% (active).

Turning to `CCCCn1nnc(NC(=O)Cc2ccc(Cl)cc2)n1`, the activity increase over dofetilide control, less the hit threshold was -3% (inactive).

`Cc1ccc(C(=O)c2ccccc2C(=O)O)c(O)c1`: the activity increase over dofetilide control, less the hit threshold was -6% (inactive).

Take `O=C1c2ccccc2NC(c2ccc(Br)s2)N1O` (stereo unspecified): the activity increase over dofetilide control, less the hit threshold was 41% (active).

Turning to `CC(C)OC(=O)c1c2nc3ccccc3nc2n2c1[nH]c(=O)c1ccccc12`, the activity increase over dofetilide control, less the hit threshold is 85% (active).

Turning to `Cc1cc2ccccn2c1C(=S)NC(=O)c1ccccc1`, the activity increase over dofetilide control, less the hit threshold was 50% (active).

Consider `O=S(=O)(NC(=S)NC1CCCCC1)c1ccc(Br)cc1`, for which the activity increase over dofetilide control, less the hit threshold was 12% (active).

For the compound `Cc1ccccc1NC(=O)CSc1ccsc1[N+](=O)[O-]`, the activity increase over dofetilide control, less the hit threshold is -6% (inactive).

Regarding `O=C(COc1ccc(Cl)cc1)NNC(=O)C(=O)NC1CCCCC1`, the activity increase over dofetilide control, less the hit threshold was -9% (inactive).

With `CCCN1C(=O)/C(=C/c2ccc3c(c2)OCO3)NC1=S`, the activity increase over dofetilide control, less the hit threshold is -13% (inactive).

`Cc1nnc2c(SC(C)C)nc3ccccc3n12`: the activity increase over dofetilide control, less the hit threshold is -19% (inactive).

With `CC(NC(=O)CCNC(=O)c1ccco1)c1ccc(F)cc1` (stereo unspecified), the activity increase over dofetilide control, less the hit threshold was -5% (inactive).

Take `COc1ccc(N(C(=O)c2ccco2)S(=O)(=O)c2cccs2)cc1`: the activity increase over dofetilide control, less the hit threshold was -6% (inactive).

As for `COC(=O)c1ccc(NC(=S)NC(=O)c2c(-c3ccccc3)noc2C)cc1`, the activity increase over dofetilide control, less the hit threshold is -15% (inactive).

As for `CC(C)(C)c1ccc(/C=C/C(=O)N2CCCCC2)cc1`, the activity increase over dofetilide control, less the hit threshold is 5% (active).

With `CC1CN(C(=S)NC(=O)c2ccc(Cl)cc2)CC(C)O1` (stereo unspecified), the activity increase over dofetilide control, less the hit threshold is 5% (active).

Turning to `O=C(COc1ccc(Cl)cc1)N1CCN(Cc2ccc3c(c2)OCO3)CC1`, the activity increase over dofetilide control, less the hit threshold was -17% (inactive).

Regarding `Cc1ccc(F)cc1CNC(=O)C1CCC(=O)N(C2CC2)C1` (stereo unspecified), the activity increase over dofetilide control, less the hit threshold was -7% (inactive).

Take `CCCCCCC12CCC(C(=O)O)(CC1)CC2`: the activity increase over dofetilide control, less the hit threshold was 14% (active).

With `Cc1ccc(C(=O)CC(=O)c2cc(Cl)ccc2O)cc1`, the activity increase over dofetilide control, less the hit threshold is 8% (active).

In the case of `Cc1onc(C(=O)N2CCC(C(N)=O)CC2)c1-c1ccccc1Cl`, the activity increase over dofetilide control, less the hit threshold is -17% (inactive).

As to `CCOC(=O)c1c(N2C(=O)Nc3ccccc3N2O)n[nH]c1-c1cccc(Cl)c1`, the activity increase over dofetilide control, less the hit threshold was -4% (inactive).

For the compound `O=C(O)c1ccc2c3n(nc2c1)-c1ccc(Cl)cc1CO3`, the activity increase over dofetilide control, less the hit threshold is -7% (inactive).

With `O=C(N/N=C/C(Cl)=C/c1ccc([N+](=O)[O-])cc1)C(=O)Nc1ccc(C(=O)O)cc1`, the activity increase over dofetilide control, less the hit threshold is -13% (inactive).

For `Cn1c(CNC(=O)c2ccccc2F)nnc1SCc1nc2ccccc2c(=O)[nH]1`, the activity increase over dofetilide control, less the hit threshold is -9% (inactive).

For the compound `O=c1c2cccnc2[nH]c(=S)n1CCC1=CCCCC1`, the activity increase over dofetilide control, less the hit threshold was -3% (inactive).

With `CC1(C)CC(=O)c2c(nn(-c3ccccc3)c2-c2ccncc2)C1`, the activity increase over dofetilide control, less the hit threshold was -7% (inactive).

In the case of `C/C(=N\Nc1nc2ccccc2s1)c1cccs1`, the activity increase over dofetilide control, less the hit threshold is -8% (inactive).

`CC(=O)N1CCCc2cc(S(=O)(=O)NCc3ccc(C)cc3)ccc21`: the activity increase over dofetilide control, less the hit threshold was -1% (inactive).

`Cc1ccc(-n2ncc3c(SCC(=O)NNC(=O)c4ccco4)ncnc32)cc1`: the activity increase over dofetilide control, less the hit threshold was -4% (inactive).

In the case of `COc1ccc(N2CCN(CC(O)COc3ccc(F)cc3)CC2)cc1` (stereo unspecified), the activity increase over dofetilide control, less the hit threshold is -8% (inactive).

Turning to `COc1ccc(CN(Cc2cccnc2)C(=S)NCCc2ccccc2)cc1OC`, the activity increase over dofetilide control, less the hit threshold is -11% (inactive).
